Experimental data taken from PubChem BioAssay (Tox21).
Results filed as inconclusive are left out. Active and inactive are the calls of the source. Unless noted, calls follow the shape of the dose curve; as a rule, active = well fitted curve in the direction sought with a large enough effect in the repeat runs; inconclusive = weak or mixed curves; inactive = no such curve, though single readings can be large; an effect the other way counts as inactive or inconclusive.

Assays:
[1] = qHTS assay to identify small molecule agonists of the peroxisome proliferator-activated receptor delta (PPARd) signaling pathway - cell viability counter screen (AID 743211); also: % is scaled to controls: 0 for no effect and ±100 for the full control effect; nearly all actives have a fitted effect of over 55% in size
How it was run: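 Following 5 h plating at 37 C and 5% CO2, PPARd UAS-bla HEK293H cells took up test compounds for 17 h. Viability was quantified by luminescence 30 min after CellTiter-Glo addition at room temperature.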

[2] = molecular target: Peroxisome proliferator-activated receptor delta (Homo sapiens) (UniProt Q03181); test: qHTS assay to identify small molecule agonists of the peroxisome proliferator-activated receptor delta (PPARd) signaling pathway (AID 743212; calls by dose curve; also: % is scaled to controls: 0 for no effect and ±100 for the full control effect)
How it was run: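 Quantitative high-throughput agonist screen in a HEK293H beta-lactamase reporter line under UAS control. Compounds in DMSO, at 37 C. Fluorescence read after 2 h with FRET substrate at room temperature.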

[3] = qHTS assay to identify small molecule antagonists of the peroxisome proliferator-activated receptor delta (PPARd) signaling pathway - cell viability counter screen (AID 743213); also: % is scaled to controls: 0 for no effect and ±100 for the full control effect; nearly all actives have a fitted effect of over 50% in size
How it was run: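 Agonist-stimulated (L165041, 300 nM final) HEK293H PPARd UAS-bla cells are exposed to compounds for 17 h at 37 C, and ATP-based luminescence (CellTiter-Glo) from the same wells reports cytotoxicity.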

[4] = molecular target: Peroxisome proliferator-activated receptor delta (Homo sapiens) (UniProt Q03181); test: qHTS assay to identify small molecule antagonists of the peroxisome proliferator-activated receptor delta (PPARd) signaling pathway (AID 743215; active = well fitted inhibition curve with a large enough effect in the signal ratio in the repeat runs, not every such curve was filed as active; the % refers to the signal ratio; also: series mostly up to about 62 µM; % is scaled to controls: 0 for no effect and ±100 for the full control effect)
How it was run: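 PPARd-bla HEK293H cells (UAS-bla reporter) preincubated 5 h, then given compound plus 300 nM final L165041 agonist for 17 h at 37 C. Beta-lactamase activity read by LiveBLAzer B/G FRET substrate fluorescence after 2 h at room temperature.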

[5] = molecular target: Bile acid receptor (Homo sapiens) (UniProt Q96RI1); test: qHTS assay to identify small molecule antagonists of the farnesoid-X-receptor (FXR) signaling pathway (AID 743217; active = well fitted inhibition curve with a large enough effect in the signal ratio in the repeat runs, not every such curve was filed as active; the % refers to the signal ratio; also: % is scaled to controls: 0 for no effect and ±100 for the full control effect)
How it was run: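 FXR-UAS-bla HEK 293T cells (beta-lactamase reporter) given compound plus chenodeoxycholic acid (50 uM final), 16 h at 37C. LiveBLAzer B/G FRET substrate added for 2 h at room temperature; fluorescence read.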

[6] = qHTS assay to identify small molecule agonists of the farnesoid-X-receptor (FXR) signaling pathway - cell viability counter screen (AID 743218); also: % is scaled to controls: 0 for no effect and ±100 for the full control effect; nearly all actives have a fitted effect of over 45% in size
How it was run: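 FXR-UAS-bla HEK 293T cells exposed to compounds for 16 h at 37C. Cytotoxicity read in the same wells by CellTiter-Glo luminescence after 30 min at room temperature, following the beta-lactamase FRET read.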

[7] = molecular target: Bile acid receptor (Homo sapiens) (UniProt Q96RI1); test: qHTS assay to identify small molecule agonists of the farnesoid-X-receptor (FXR) signaling pathway (AID 743220; active = well fitted activation curve with a large enough effect in the signal ratio in the repeat runs, not every such curve was filed as active; the % refers to the signal ratio; also: % is scaled to controls: 0 for no effect and ±100 for the full control effect)
How it was run: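 Beta-lactamase reporter under UAS control in GeneBLAzer FXR HEK 293T cells (5000/well) measured with LiveBLAzer FRET substrate after 2 h at room temperature. Compound exposure lasted 16 h at 37C.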

[8] = molecular target: Vitamin D3 receptor (Homo sapiens) (UniProt P11473); test: qHTS assay to identify small molecule agonists of the vitamin D receptor (VDR) signaling pathway (AID 743222; calls by dose curve; also: % is scaled to controls: 0 for no effect and ±100 for the full control effect)
How it was run: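 VDR-bla cells plated 4 h at 37 C, then exposed to compounds for 16 h at 37 C. Beta-lactamase reporter activity measured by fluorescence after 2 h room-temperature loading with LiveBLAzer B/G FRET substrate.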

[9] = molecular target: Vitamin D3 receptor (Homo sapiens) (UniProt P11473); test: qHTS assay to identify small molecule antagonists of the vitamin D receptor (VDR) signaling pathway (AID 743223; active = well fitted inhibition curve with a large enough effect in the signal ratio in the repeat runs, not every such curve was filed as active; the % refers to the signal ratio; also: % is scaled to controls: 0 for no effect and ±100 for the full control effect)
How it was run: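 Beta-lactamase activity in VDR-bla cells is measured by FRET substrate fluorescence (2 h, room temperature) after cells spend 16 h at 37C with test compound and 3 nM final 1alpha,25-dihydroxyvitamin D3.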

[10] = qHTS assay to identify small molecule agonists of the vitamin D receptor (VDR) signaling pathway - cell viability counter screen (AID 743224); also: series mostly up to about 63 µM; % is scaled to controls: 0 for no effect and ±100 for the full control effect; nearly all actives have a fitted effect of over 50% in size
How it was run: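 VDR-bla cells, 4 h after plating, exposed to compounds for 16 h at 37C; viability then read in the same wells as CellTiter-Glo luminescence after 30 min at room temperature, following the bla FRET read.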

[11] = qHTS assay to identify small molecule antagonists of the vitamin D receptor (VDR) signaling pathway - cell viability counter screen (AID 743225); also: % is scaled to controls: 0 for no effect and ±100 for the full control effect; nearly all actives have a fitted effect of over 50% in size
How it was run: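 In this counter screen, VDR-bla HEK 293T cells receive test compound plus 3 nM final calcitriol for 16 h at 37C. Room-temperature steps of 2 h with the beta-lactamase substrate, then 30 min with CellTiter-Glo, precede the luminescence read.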

[12] = qHTS assay to identify small molecule agonists of the NFkB signaling pathway (AID 1159509; active = well fitted curve in the direction sought with a large enough effect in the signal ratio in the repeat runs, not every such curve was filed as active; the % refers to the signal ratio)
How it was run: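 After overnight attachment, reporter cells received test compounds, DMSO or positive controls and were incubated 5 hr at 37 C. FRET substrate was then added for 1.5 hr at room temperature before dual-emission fluorescence reading.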

[13] = qHTS assay to identify small molecule agonists of the NFkB signaling pathway - cell viability counter screen (AID 1159515; calls by dose curve; also: series mostly up to about 61 µM; % is scaled to controls: 0 for no effect and ±100 for the full control effect; nearly all actives have a fitted effect of over 55% in size)
How it was run: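 NFkB-bla ME-180 cells, 2,000/well, plated overnight at 37 C; compound added for 5 hr at 37 C. Viability read in the same wells as the bla reporter, by CellTiter-Glo luminescence after 30 min at room temperature.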

[14] = qHTS assay to identify small molecule agonists of the endoplasmic reticulum stress response signaling pathway (AID 1159516; active = well fitted activation curve with a large enough effect in the signal ratio in the repeat runs, not every such curve was filed as active; the % refers to the signal ratio; also: % is scaled to controls: 0 for no effect and ±100 for the full control effect)
How it was run: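 CellSensor ESRE-bla HeLa cells, 1,500 per well, plated overnight, then exposed to compounds for 5 hr at 37 C. Beta-lactamase reporter read with LiveBLAzer B/G FRET substrate after 2 hr at room temperature, 405 nm excitation, 460 and 530 nm emission.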

[15] = qHTS assay to identify small molecule antagonists of the retinoid-related orphan receptor gamma (ROR-gamma) signaling pathway - cell viability counter screen (AID 1159520); also: % is scaled to controls: 0 for no effect and ±100 for the full control effect; nearly all actives have a fitted effect of over 50% in size
How it was run: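 Tet-on ROR gamma CHO cells were given compounds for 2 hr, then doxycycline hyclate at 1 uM final, and incubated 16 hr at 37 C. Viability was measured as ATP content by CellTiter-Glo luminescence.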

[16] = molecular target: Nuclear receptor ROR-gamma (Homo sapiens) (UniProt P51449); test: qHTS assay to identify small molecule antagonists of the retinoid-related orphan receptor gamma (ROR-gamma) signaling pathway (AID 1159521)
How it was run: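 Screening format: cell-based luciferase reporter in CHO cells with doxycycline-inducible RORγ. Compound pre-exposure lasts 2 h, doxycycline is 1 uM final, induction runs 16 h at 37 C, and ONE-Glo luminescence is read.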

[17] = qHTS assay to identify small molecule agonists of the AP-1 signaling pathway - cell viability counter screen (AID 1159525; calls by dose curve; also: nearly all actives have a fitted effect of over 55% in size)
How it was run: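 AP-1-bla ME-180 cells in Opti-MEM with 0.5% dialyzed FBS, compound exposure 5 h at 37 C in 15-point titration. Viability read in the same wells as ATP content by CellTiter-Glo luminescence, normalised to tetra-n-octylammonium bromide and DMSO controls.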

[18] = qHTS assay to identify small molecule agonists of the AP-1 signaling pathway (AID 1159526; calls by dose curve; also: % is scaled to controls: 0 for no effect and ±100 for the full control effect)
[19] = qHTS assay to identify small molecule antagonists of the farnesoid-X-receptor (FXR) signaling pathway - cell viability counter screen (AID 743221; active = well fitted cell-killing curve with a large enough effect in the repeat runs, not every such curve was filed as active)
How it was run: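 Compound effects on cell number were measured as CellTiter-Glo luminescence in HEK 293T cells expressing FXR-UAS-bla, after 16 h at 37 C with 50 uM CDCA (final).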

Sequence of Peroxisome proliferator-activated receptor delta (Homo sapiens) (Q03181 whole entry, looked up): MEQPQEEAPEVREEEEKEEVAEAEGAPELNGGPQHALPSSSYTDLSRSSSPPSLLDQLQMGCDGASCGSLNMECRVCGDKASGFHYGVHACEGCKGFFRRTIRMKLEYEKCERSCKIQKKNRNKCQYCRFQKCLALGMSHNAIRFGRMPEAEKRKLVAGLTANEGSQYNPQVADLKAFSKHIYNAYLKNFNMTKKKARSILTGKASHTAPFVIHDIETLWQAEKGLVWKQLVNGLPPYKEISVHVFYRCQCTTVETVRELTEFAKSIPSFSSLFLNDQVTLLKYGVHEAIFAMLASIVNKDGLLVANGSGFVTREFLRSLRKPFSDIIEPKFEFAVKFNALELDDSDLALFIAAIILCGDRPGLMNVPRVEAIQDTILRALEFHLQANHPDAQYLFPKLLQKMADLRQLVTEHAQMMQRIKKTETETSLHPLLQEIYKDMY
Sequence of Vitamin D3 receptor (Homo sapiens) (P11473 whole entry, looked up): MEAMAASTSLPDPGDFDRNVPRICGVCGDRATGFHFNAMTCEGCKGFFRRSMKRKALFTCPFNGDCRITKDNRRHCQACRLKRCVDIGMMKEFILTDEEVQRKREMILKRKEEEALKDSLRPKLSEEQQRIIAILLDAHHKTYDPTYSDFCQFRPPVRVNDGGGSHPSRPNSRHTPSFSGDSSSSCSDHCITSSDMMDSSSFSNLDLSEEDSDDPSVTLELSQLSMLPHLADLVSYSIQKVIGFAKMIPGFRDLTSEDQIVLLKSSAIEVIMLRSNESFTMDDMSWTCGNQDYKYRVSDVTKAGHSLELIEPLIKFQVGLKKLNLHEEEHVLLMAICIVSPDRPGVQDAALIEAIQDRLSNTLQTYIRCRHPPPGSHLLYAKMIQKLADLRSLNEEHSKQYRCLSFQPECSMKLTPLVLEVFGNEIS
Sequence of Bile acid receptor (Homo sapiens) (Q96RI1 whole entry, looked up): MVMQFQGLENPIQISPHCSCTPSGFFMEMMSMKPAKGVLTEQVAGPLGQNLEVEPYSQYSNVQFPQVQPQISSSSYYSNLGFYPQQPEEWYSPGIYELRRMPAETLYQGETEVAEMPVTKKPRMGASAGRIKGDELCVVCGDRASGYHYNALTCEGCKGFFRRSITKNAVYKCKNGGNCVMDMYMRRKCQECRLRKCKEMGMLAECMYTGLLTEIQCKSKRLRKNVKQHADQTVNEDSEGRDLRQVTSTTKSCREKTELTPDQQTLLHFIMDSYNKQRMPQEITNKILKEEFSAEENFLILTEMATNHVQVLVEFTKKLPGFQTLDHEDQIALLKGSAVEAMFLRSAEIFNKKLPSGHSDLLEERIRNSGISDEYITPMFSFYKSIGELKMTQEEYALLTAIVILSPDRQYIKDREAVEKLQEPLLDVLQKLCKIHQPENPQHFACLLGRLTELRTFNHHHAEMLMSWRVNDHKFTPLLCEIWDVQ

CCCCCCCCCCCCCOC(=O)CCSCCC(=O)OCCCCCCCCCCCCC
inactive: Potency [1] | outcome [2] | Potency [3] | Potency [4] | outcome [5] | Potency [6] | Potency [7] | outcome [8] | outcome [9] | Potency [10] | Potency [11] | outcome [12] | Potency [13] | Potency [14] | activity, negative = cytotoxicity [15] 0.433% [at 19 µM] | activity change, negative = inhibition [16] -3.96% [at 19 µM] | viability change, negative = cytotoxic [17] -10.6% [at 15.8 µM] | activation [18] -14.2% [at 15.8 µM]

CSCC[C@H](NC(=O)[C@H](Cc1c[nH]c2ccccc12)NC(=O)CCNC(=O)OC(C)(C)C)C(=O)N[C@@H](CC(=O)O)C(=O)N[C@@H](Cc1ccccc1)C(N)=O
inactive: Potency [1] | outcome [2] | Potency [3] | outcome [5] | Potency [6] | Potency [7] | Potency [19] | Potency [10] | Potency [11] | outcome [12] | Potency [13] | Potency [14] | Potency [15] | Potency [16] | Potency [17] | outcome [18]

CC[C@H]1OC(=O)[C@H](C)[C@@H](O[C@H]2C[C@@](C)(OC)[C@@H](O)[C@H](C)O2)[C@H](C)[C@@H](O[C@@H]2O[C@H](C)C[C@H](N(C)C)[C@H]2O)[C@](C)(O)C[C@@H](C)/C(=N\OCOCCOC)[C@H](C)[C@@H](O)[C@]1(C)O
inactive: Potency [1] | Potency [3] | outcome [5] | Potency [6] | Potency [7] | outcome [8] | outcome [9] | Potency [10] | outcome [12] | Potency [13] | Potency [14] | Potency [15] | Potency [16] | Potency [17] | outcome [18]

Nc1ccc(F)cc1
inactive: Potency [1] | outcome [2] | Potency [3] | Potency [6] | Potency [19] | outcome [8] | outcome [9] | Potency [11] | outcome [12] | Potency [13] | Potency [14] | Potency [15] | Potency [16] | Potency [17] | outcome [18]

CC(=O)N[C@@H](Cc1ccc(O)cc1)C(=O)O
inactive: Potency [1] | outcome [2] | Potency [3] | Potency [4] | Potency [6] | Potency [19] | outcome [8] | outcome [9] | Potency [10] | Potency [11] | outcome [12] | Potency [13] | Potency [14] | Potency [15] | Potency [16] | Potency [17] | outcome [18]

CC1CCc2nccnc21 (configuration not stated)
inactive: Potency [1] | outcome [2] | Potency [4] | Potency [6] | Potency [7] | Potency [19] | outcome [8] | outcome [9] | Potency [10] | outcome [12] | Potency [13] | Potency [14] | Potency [15] | Potency [16] | Potency [17] | outcome [18]

CC(C)(C(=O)c1cccnc1)c1cccnc1
inactive: Potency [1] | outcome [2] | Potency [4] | Potency [19] | outcome [8] | outcome [9] | Potency [10] | Potency [11] | outcome [12] | Potency [13] | Potency [14] | Potency [15] | Potency [16] | Potency [17] | outcome [18]
